Source: PubChem (several laboratories)
Pyk2 oligo antag: Pyk2 (human) oligomerization antagonism. Q293 cells, Pyk2 FERM NanoBiT luminescence; stronger effect = lower value. z-score (the deposit names both 25 µM and 10 µM). 0.83% of 99,000 active;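 active = Z-score of -3 or lower, scaled per plate to the spread of control and sample wells; inactive = z-score above -3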;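 note: negative z-score means lost luminescence so less FERM oligomerization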
Cav32 inh: human Cav3.2 channel inhibition, primary screen; O95180; Cav3.2-expressing cells, Fluo-4 calcium fluorescence FDSS; stronger effect = lower value; B-score at 10 µM; 4% of 100,000 active; AID 449739;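 active = single-dose well whose peak fluorescence ratio is a statistical outlier from its plate by either plate-standardised score or position-corrected B-score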
CYP2C9 act: activators of human CYP2C9. recombinant CYP2C9, luciferin-H conversion, luminescence; stronger effect = higher value; factor 1 = untreated enzyme, 0 = blocked. 1.4% of 96,000 active. P11712. AID 1024. activation factor at 5 µM;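 active = activation factor of 2 or more for CYP2C9 at a 5 µM dose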;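 note: 0 = sulfaphenazole-blocked wells and 1 = vehicle-only wells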
Target sequence (P11712 whole entry, looked up): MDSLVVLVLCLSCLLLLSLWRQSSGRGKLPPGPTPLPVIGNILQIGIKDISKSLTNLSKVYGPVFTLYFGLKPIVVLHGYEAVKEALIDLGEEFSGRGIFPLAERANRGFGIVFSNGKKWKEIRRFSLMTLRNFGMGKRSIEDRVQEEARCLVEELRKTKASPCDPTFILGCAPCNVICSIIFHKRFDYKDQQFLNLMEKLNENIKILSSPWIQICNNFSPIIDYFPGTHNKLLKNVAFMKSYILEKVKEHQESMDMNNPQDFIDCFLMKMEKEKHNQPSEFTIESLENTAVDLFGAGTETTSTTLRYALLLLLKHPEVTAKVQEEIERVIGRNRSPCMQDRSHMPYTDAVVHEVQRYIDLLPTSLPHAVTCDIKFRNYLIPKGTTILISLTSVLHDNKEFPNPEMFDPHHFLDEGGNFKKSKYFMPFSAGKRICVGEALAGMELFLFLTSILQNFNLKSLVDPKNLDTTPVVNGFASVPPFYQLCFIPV
CYP2C19 inh: human CYP2C19 inhibition; P33261; inhibition, % at 5 µM; 21% of 96,000 active; CYP2C19 Supersomes, luciferin-H EGE luminescence, 30 min;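 active = CYP2C19 inhibition above a set limit at 5 µM in the primary screen, cut at about 50% in these data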;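 note: plate controls were negative control wells for no effect and 2.5 mM tranylcypromine positive control for full effect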
CYP2C9 inh: inhibitors of human CYP2C9. P11712. CYP2C9 Supersomes, luciferin-H conversion, luminescence. inhibition, % at 5 µM. 20% of 96,000 active. AID 777;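 active = blocking of liver enzyme CYP2C9 beyond about 50% at 5 µM, limit read from the data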
CYP2C19 activ: activators of human cytochrome P450 2C19; recombinant CYP2C19, luciferin-H EGE luminescence; stronger effect = higher value; 0 = fully inhibited enzyme, 1 = untreated enzyme; activation factor at 5 µM; 96,000 tested, under 10 active;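 active = activation factor of at least 2 at 5 µM in the primary screen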;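 note: 0 = wells with 2.5 mM tranylcypromine and 1 = vehicle-only wells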
Starred values were filed as active, the others as inactive; . = no result given. An excerpt weighted towards active compounds, which were near 27% of everything screened.

SMILES	Pyk2 oligo antag	Cav32 inh	CYP2C9 act	CYP2C19 inh	CYP2C9 inh	CYP2C19 activ
Cc1nn(-c2ccccc2)c(Cl)c1C1C(C#N)=C(N)Oc2c1c(C)nn2-c1ccccc1 (stereo unspecified)	0.32	-0.83	0.1	81*	91*	0.2
COc1ccccc1NC(=O)CN1CCC(C(=O)c2ccc(F)cc2)CC1	0.22	-1.7	1.1	52*	-11	0.5
CCC1CCCCN1S(=O)(=O)c1ccc(C(=O)Nc2nnc(-c3ccccc3Cl)o2)cc1 (stereo unspecified)	-0.96	-7.9*	.	.	.	.
COC(=O)C1=C(C(=O)OC)SC(=C2C(=S)C(C)(C)N(C(=O)C3CC3)c3ccccc32)S1	-2.4	-2.3	0.2	69*	78*	0.3
O=C(CSc1nc(-c2ccccc2)cs1)N1CCN(C(=O)c2ccco2)CC1	0.97	-0.43	1.2	62*	-16	0.4
CCCOc1ccc(-c2nnn(CC(=O)N3CCC(C)CC3)n2)cc1	-0.18	-2.2	0.8	12	18	0.9
CN(C)S(=O)(=O)c1cccc(CSc2cccc[n+]2[O-])c1	0.39	0.41	0.9	4	6	1
CCOC(=O)N1CCN(CCC(=O)Nc2ccc(OC(F)(F)F)cc2)CC1	2.5	-0.0083	.	.	.	.
COC(=O)c1ccccc1NC(=S)NC(=O)C1CC1	-0.27	1.8	0.7	52*	26	0.5
COc1cc(CC(=O)OCC(=O)Nc2ncc(Cl)cc2Cl)cc(OC)c1OC	0.67	-0.68	0.5	67*	45	0.3
CC(C)(C)C1=Nn2c(nnc2-c2ccccn2)SC1	-0.48	0.027	1.1	9	-10	0.9
O=C(CSc1nc2ccccc2c(=O)n1NC(=O)Cc1ccccc1)NCCc1ccccc1	-0.61	0.38	0.1	10	94*	0.9
COc1ccc(C2CC(c3ccco3)n3ncnc3N2)cc1 (stereo unspecified)	.	0.17	.	.	.	.
CCOC(=O)N1CCC(NC(=O)c2cc3ccccn3n2)CC1	.	.	0.9	6	10	0.9
CCn1c(=O)cc(SCC(=O)NCc2ccc(C)o2)c2ccccc21	-0.2	-0.68	2*	32	-100	0.7
COC(=O)C1C(=O)C2=C(CC1C)NC(C)=C(C(=O)OC1CCCCC1)C2c1ccc(N(C)C)cc1 (stereo unspecified)	-1.1	-3.1	.	.	.	.
O=C(NCC1CC1)[C@]1(C(F)(F)F)C[C@H](CCC2CCCCC2)CCCO1	.	-0.56	.	.	.	.
O=C1c2ccccc2NC(c2ccccc2)N1Cc1ccco1 (stereo unspecified)	-0.68	.	0.4	34	60*	0.7
O=C(c1cccs1)N1CCC(N2CCN(c3ccccc3)CC2)CC1	1.2	0.47	1	5	-1	1
COc1ccc2nc3sc(C(=O)NCc4cccs4)c(N)c3cc2c1	.	-0.87	0.4	77*	56*	0.2
CC1CCCC(NC(=O)CCn2c(=O)oc3ccccc32)C1C (stereo unspecified)	0.64	0.8	2*	43	-101	0.6
Cc1cc(NC(=O)CSc2nnc(-c3ccoc3C)o2)no1	1.2	-0.18	0.8	4	16	1
O=C(Cn1nc(-c2ccc(Cl)cc2)c2ccccc2c1=O)NCC1CCCO1 (stereo unspecified)	0.61	-0.049	0.8	6	16	0.9
CCOC(=O)c1c(C)[nH]c(C(=O)COC(=O)CNC(=O)c2ccc(Cl)cc2Cl)c1C	-0.34	.	.	.	.	.
Cn1c(-c2ccccc2)cnc1SCc1nc2ccccc2c(=O)[nH]1	0.34	0.64	0.8	100*	21	0
SMILES	Pyk2 oligo antag	Cav32 inh	CYP2C9 act	CYP2C19 inh	CYP2C9 inh	CYP2C19 activ
O=C(COc1ccccc1)Nc1nn[nH]n1	-0.74	0.43	0.9	-3	7	1
Cc1ccc(-n2cc(C(C)(C)C)[nH]c2=S)cc1	-0.24	0.28	1.4	60*	-36	0.4
Cc1nn(Cc2ccc(C(=O)NC3CCCCC3)o2)c(C)c1Br	0.18	-1.4	0.5	76*	50*	0.2
CCN(CC)S(=O)(=O)c1ccc(N2CCCC2)c(C(=O)OCC(=O)/C(C#N)=C(\C)N)c1	-1.3	-0.37	0.2	80*	82*	0.2
O=[N+]([O-])c1ccccc1/C=N/Nc1nnc(-c2ccccc2)c(-c2ccccc2)n1	-2.9	.	.	.	.	.
CS(=O)(=O)N(CC(=O)Nc1ccc(CC#N)cc1)c1ccc(C23CC4CC(CC(C4)C2)C3)cc1	-1	-3.6	0.4	11	59*	0.9
O=[N+]([O-])c1ccc(OC/C=C2\Oc3ccc([N+](=O)[O-])cc3C2N2CCOCC2)cc1 (stereo unspecified)	0.7	-2.2	0.8	71*	19	0.3
O=C(CN1C(=O)NC2(CCc3ccccc32)C1=O)Nc1cc(C(F)(F)F)ccc1N1CCOCC1 (stereo unspecified)	.	-2.8	0.1	35	89*	0.7
COc1ccc(CCN2C(=O)CC(Sc3ncccc3C(=O)O)C2=O)cc1OC (stereo unspecified)	-0.3	-0.39	1.1	-11	-7	1.1
CCOC(=O)c1c(C(F)(F)C(F)(F)C(F)(F)C(F)(F)F)n[nH]c1C	-2	-3.6	0.1	95*	92*	0.1
C=CCSC1=NC(N)=C(C#N)C2(CCCCC2)C1C(N)=O (stereo unspecified)	0.14	-0.45	0.7	89*	32	0.1
Cn1c(SCC(=O)Nc2ccccc2-c2ccccc2)nnc1-c1ccco1	-0.76	0.46	0.5	60*	45	0.4
CCCn1cnc2c(=O)oc3ccccc3c21	0.63	0.63	.	.	.	.
O=c1oc2cc(Cl)ccc2n1CSc1nc2ccccc2s1	-0.49	-3.8	0.3	74*	67*	0.3
O=C(Nc1ccccc1Br)C1CCC(=O)N1Cc1ccccc1Cl (stereo unspecified)	-2	.	0.6	22	45	0.8
Cc1cc(Nc2ccc(Br)c(C)c2)n2nc(C)nc2n1	.	-0.28	1.1	-6	-6	1.1
COc1ccc(F)cc1S(=O)(=O)NC1CCCC1	0.17	-0.28	0.7	80*	32	0.2
Cn1c(CCN2CCN(c3ccc(F)cc3)CC2)nc2cc(NC(=O)c3ccco3)ccc21	1	0.89	0.8	18	23	0.8
CC1CCN(Cc2cnc(Cl)s2)CC1	-0.15	.	0.8	39	21	0.6
O=C(Cc1ccccc1F)Nc1nc(-c2cccs2)cs1	-1.3	-9.6*	0	94*	99*	0.1
Cc1cccn2c(N)c(-c3ccccc3)nc12	-0.45	0.029	.	.	.	.
COc1ccc(-n2c(Cc3cccn3C)nnc2SCC(=O)Nc2ccccc2C)cc1	.	-6.4*	0.7	18	31	0.8
Cc1nc2ccccc2c2c1C(=O)N(Cc1cccnc1)C2=O	-0.3	0.052	0.5	97*	46	0
OCC1CCCN1C(=S)Nc1ccccc1 (stereo unspecified)	0.36	0.11	1.1	27	-9	0.7
COc1ccc(-c2n[nH]c(C)c2-c2cnn(-c3ccccc3)c2)c(O)c1C	-0.7	-0.099	0.5	39	52*	0.6
COc1ccccc1N1CCN(C(=O)CN(c2cc(C)cc(C)c2)S(C)(=O)=O)CC1	0.17	-0.17	0.9	36	8	0.6
COc1cccc(C(=O)N2CCCc3ccccc32)c1	-0.05	0.085	0.9	87*	10	0.1
